Among all 190,000 compounds or so, about 6,900 (3.6%) were called active. The entries come from a sample that favours actives as a whole. A number with no mark means an inactive call. Cut-off read from the data, not from the text of the source: active = inhibition above about 50%; inactive = the rest.
Target: Huntingtin (Homo sapiens) (UniProt P42858)
Test: mutant huntingtin-calmodulin interaction inhibitors – biochemical, AlphaScreen, primary screen (AID 1671202);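 note: 0% = both proteins with DMSO and 100% = one protein alone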
Settings: AlphaScreen His-mHTT/GST-CaM binding, luminescence; at 15 µM, active compounds read high

Sequence of Huntingtin (Homo sapiens) (P42858 whole entry, looked up, stated change not applied): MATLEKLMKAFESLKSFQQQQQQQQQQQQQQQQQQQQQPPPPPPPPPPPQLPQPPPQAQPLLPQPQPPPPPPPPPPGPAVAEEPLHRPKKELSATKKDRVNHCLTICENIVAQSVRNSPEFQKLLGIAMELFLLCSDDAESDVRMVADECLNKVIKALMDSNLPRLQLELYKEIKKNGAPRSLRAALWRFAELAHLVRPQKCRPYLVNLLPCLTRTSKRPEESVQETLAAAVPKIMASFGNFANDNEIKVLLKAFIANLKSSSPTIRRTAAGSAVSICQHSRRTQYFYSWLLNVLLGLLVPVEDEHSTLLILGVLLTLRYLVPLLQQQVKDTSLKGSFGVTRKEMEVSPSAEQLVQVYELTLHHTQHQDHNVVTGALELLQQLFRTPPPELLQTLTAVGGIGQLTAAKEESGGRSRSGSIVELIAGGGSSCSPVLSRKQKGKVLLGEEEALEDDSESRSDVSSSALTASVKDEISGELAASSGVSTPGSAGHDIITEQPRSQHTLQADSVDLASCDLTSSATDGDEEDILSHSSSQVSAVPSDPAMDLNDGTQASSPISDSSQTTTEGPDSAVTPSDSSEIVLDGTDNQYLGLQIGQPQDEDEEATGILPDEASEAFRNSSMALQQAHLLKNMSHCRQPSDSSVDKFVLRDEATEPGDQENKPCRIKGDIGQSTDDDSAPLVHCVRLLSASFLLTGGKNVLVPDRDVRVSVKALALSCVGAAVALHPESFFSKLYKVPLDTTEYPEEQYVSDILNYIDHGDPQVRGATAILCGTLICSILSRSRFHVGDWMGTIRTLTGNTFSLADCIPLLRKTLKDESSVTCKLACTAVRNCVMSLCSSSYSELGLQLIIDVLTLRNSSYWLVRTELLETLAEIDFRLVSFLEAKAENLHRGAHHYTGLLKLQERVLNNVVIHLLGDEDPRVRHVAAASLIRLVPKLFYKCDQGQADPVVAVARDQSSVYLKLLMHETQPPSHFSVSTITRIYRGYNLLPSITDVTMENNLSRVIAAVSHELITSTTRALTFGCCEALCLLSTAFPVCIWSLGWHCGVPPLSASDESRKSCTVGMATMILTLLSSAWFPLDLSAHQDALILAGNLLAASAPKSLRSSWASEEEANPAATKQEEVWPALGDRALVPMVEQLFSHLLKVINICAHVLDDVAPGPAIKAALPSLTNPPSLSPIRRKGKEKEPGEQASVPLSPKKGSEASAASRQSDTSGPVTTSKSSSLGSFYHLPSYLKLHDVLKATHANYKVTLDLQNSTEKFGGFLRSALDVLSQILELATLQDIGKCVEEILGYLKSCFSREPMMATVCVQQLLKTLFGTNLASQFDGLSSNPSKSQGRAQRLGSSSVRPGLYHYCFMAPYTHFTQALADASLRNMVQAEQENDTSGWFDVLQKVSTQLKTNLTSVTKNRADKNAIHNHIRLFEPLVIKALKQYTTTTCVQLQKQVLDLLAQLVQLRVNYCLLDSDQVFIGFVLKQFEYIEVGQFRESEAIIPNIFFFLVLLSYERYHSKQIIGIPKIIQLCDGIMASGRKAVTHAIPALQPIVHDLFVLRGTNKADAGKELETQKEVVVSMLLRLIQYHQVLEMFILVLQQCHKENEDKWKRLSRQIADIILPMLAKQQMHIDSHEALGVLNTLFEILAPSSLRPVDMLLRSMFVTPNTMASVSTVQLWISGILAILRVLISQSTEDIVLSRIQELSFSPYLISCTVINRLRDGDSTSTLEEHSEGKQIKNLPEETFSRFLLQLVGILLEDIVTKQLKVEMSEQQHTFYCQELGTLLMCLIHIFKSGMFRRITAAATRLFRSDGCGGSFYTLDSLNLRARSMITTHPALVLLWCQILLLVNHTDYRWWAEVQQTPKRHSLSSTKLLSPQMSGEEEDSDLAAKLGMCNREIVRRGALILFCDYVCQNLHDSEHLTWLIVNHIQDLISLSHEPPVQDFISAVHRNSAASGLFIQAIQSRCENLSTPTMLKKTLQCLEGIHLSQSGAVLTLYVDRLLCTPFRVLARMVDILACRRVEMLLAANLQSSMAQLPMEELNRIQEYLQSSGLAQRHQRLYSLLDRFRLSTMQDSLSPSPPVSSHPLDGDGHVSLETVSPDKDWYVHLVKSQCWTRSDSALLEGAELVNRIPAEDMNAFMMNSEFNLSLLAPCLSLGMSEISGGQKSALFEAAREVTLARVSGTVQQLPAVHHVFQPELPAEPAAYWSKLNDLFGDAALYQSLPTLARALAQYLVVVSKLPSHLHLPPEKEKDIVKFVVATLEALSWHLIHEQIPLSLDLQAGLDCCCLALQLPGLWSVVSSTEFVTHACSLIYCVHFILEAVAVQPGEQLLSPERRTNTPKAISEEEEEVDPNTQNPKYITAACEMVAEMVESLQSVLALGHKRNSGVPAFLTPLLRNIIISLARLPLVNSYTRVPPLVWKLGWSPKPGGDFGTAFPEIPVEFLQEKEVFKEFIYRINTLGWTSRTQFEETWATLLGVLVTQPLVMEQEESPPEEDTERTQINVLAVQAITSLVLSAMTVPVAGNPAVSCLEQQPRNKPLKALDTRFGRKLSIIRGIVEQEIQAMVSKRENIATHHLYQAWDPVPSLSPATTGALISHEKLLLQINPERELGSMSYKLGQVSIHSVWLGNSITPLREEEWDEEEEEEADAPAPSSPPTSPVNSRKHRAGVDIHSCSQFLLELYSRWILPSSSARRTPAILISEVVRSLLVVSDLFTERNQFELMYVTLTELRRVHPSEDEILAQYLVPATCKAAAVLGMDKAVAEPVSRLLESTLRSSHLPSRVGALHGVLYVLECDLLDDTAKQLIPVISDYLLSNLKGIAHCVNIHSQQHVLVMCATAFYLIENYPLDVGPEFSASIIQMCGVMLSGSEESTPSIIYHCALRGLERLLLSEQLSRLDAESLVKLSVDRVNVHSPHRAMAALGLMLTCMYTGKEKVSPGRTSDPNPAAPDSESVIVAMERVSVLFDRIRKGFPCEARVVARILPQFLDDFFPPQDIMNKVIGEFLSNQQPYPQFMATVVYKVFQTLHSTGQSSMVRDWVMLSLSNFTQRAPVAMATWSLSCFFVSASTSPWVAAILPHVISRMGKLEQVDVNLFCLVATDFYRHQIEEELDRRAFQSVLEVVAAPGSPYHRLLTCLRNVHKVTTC

SMILES | inhibition
CCC(C(=O)NCC(C)(O)CCSC)c1ccccc1 (centres undefined) | -4.2%
CCOC(=O)CCC(=O)N1CCN(C2=NN=C(c3ccccc3)CS2)CC1 | 32.5%
COc1ccc(CC(=O)N2CCc3c(c(C(=O)NCc4cccc(C)c4)nn3C)C2)cc1 | 40.5%
CCn1cc(CCNC(C)=O)c2cccnc21 | -8.1%
CCCn1cc2c3c(cccc31)CN(C(=O)Nc1cc(OC)c(OC)c(OC)c1)CC2 | 2.35%
COc1ccccc1CC(=O)N1CCCC2(C1)Nc1cccnc1NC2=NC1CCCC1 (centres undefined) | 16.8%
CC(=O)NCc1cnn(-c2ccc(C(=O)Nc3ccccc3)cc2)c1 | -1.5%
CC1=C(C(=O)Nc2ccc(C)cc2C)C(c2ccccc2[N+](=O)[O-])n2ncnc2N1 (centres undefined) | 25%
O=[N+]([O-])c1ccccc1/C=C/CN1CCN(c2ccccc2)CC1 | 32.8%
COc1ccc(C2CC(O)(C#Cc3ccccc3)C(C)C(c3ccc(OC)cc3)N2)cc1 (centres undefined) | 100% (active)
COc1cccc2cc(-c3cc(=O)oc4cc5c(cc34)CCCC5)oc12 | -2.8%
CC(C)(C)[C@H]1CCSC2=NCCC[C@]2(c2ccccc2)C1 | 7%
O=C(NCc1ccc2c(c1)OCO2)C1CCc2sc(C(=O)N3CCOCC3)cc2C1 (centres undefined) | -0.39%
Cc1ccccc1NS(=O)(=O)c1cc(Br)cc2c1N(C(=O)C1CC1)CC2 | 2%
O=C1CC[C@H](O)CCN1[C@H](CSc1ccc(Br)cc1)Cc1ccccc1 | 24.2%
Cc1ccn2c(-c3csc(Nc4ccc(C(=O)O)cc4)n3)c(C)nc2c1 | -2%
CCCCC(=O)Nc1c2c(nn1-c1ccc([N+](=O)[O-])cc1)CS(=O)(=O)C2 | -1%
COc1ccc(C2=NOC(C(=O)N3CCC4(CC3)OCCO4)C2)cc1OC (centres undefined) | -8.22%
COc1ccccc1NC(CNS(=O)(=O)c1ccc(Cl)cc1)c1ccccc1 (centres undefined) | 64% (active)
COc1ccc(OC)c(C2C3=C(CC(C)(C)CC3=O)Nc3ccccc3N2C(C)=O)c1 (centres undefined) | 8.9%

SMILES | inhibition
Cc1ccc(CCNC(=O)c2cc3n(n2)CCCN(Cc2ccc(Cl)cc2)C3=O)cc1 | 27.7%
CCC(c1ccccc1)c1nc(-c2ccc3nnn(C)c3c2)no1 (centres undefined) | -20.7%
Cc1ccccc1NCc1cc(=O)oc2cc(O)c(O)cc12 | 29.6%
O=C(Nc1ccccc1[N+](=O)[O-])c1c(F)cccc1F | 2.8%
Cc1ccc(C)c(C2CC(c3ccccc3Cl)=NN2C(=O)CN2CCOCC2)c1 (centres undefined) | 79.4% (active)
CCCC(=O)NC(Nc1ccccc1OC)C(Cl)(Cl)Cl (centres undefined) | -3%
COc1ccc(C=CC(=O)NCCN2CCn3cc(OC)c(=O)cc3C2=O)cc1OC | -2.5%
COc1ccc(C2=NN(C(C)=O)C(c3cc4cc(C)ccc4nc3Cl)C2)cc1OC (centres undefined) | -3%
Cn1nccc1C(=O)N1CCCC1c1cccc(F)c1 (centres undefined) | -3.94%
Cc1ccc2c(c1)CCN1C(=O)CN(S(=O)(=O)c3cccc(Cl)c3C)CC21 (centres undefined) | 61.2% (active)
O=C(c1ccc(F)cc1)N1CCC(N2CCC(C(=O)N3CCCCC3)CC2)CC1 | -3.3%
O=C(Nc1c2c(nn1-c1ccc(Cl)cc1)CSC2)c1cccc(Br)c1 | 50% (active)
COc1ccccc1C(=O)N1CCc2c(nc3cc(-c4ccccc4Cl)[nH]n3c2=O)C1 | 63.9% (active)
Cc1cc(C)cc(NC(=O)NC2CCN(c3ccccc3)C2=O)c1 (centres undefined) | -6.4%
COc1cc(/C=C2\C(C)=C(C#N)c3nc(N)c(C#N)c(C)c32)ccc1O | 60% (active)
O=C(COc1ccc(Br)cc1)Nc1ccc2c(c1)OCO2 | 0.4%
CC(=O)Nc1ccc(N/C=C(\C#N)c2nc(-c3ccccc3)cs2)cc1 | 4%
O=C(NCc1ccc(F)cc1)c1ccc2c(c1)NC(=O)C(N1CCCCC1)S2 (centres undefined) | -10%
CCC(=O)N1CCN(c2nc3c(s2)CC(C(=O)Nc2cc(C)ccc2C)CC3)CC1 (centres undefined) | 18.3%
CCOc1cc(/C=C2\NC(=O)NC2=O)cc(Cl)c1OC(C)C | 14%

SMILES | inhibition
O[C@@H]1C[C@H](c2ccccc2)N(Cc2cccs2)C[C@H]1n1cc(C2CC2)nn1 | 19.2%
CC(=O)c1cccc(NC(=O)C2CCN(S(=O)(=O)c3ccc(Br)cc3)CC2)c1 | -1.7%
Cc1nc(NC(=O)Cc2csc(NC(=O)c3ncccn3)n2)sc1C | 98% (active)
COc1ccc(-c2cc3nc4c(c(=O)n3[nH]2)CN(C(=O)CSc2ccccc2)CC4)cc1 | 9.49%
O=C(c1cccnc1)N1CCCC1c1nc(-c2cccc(C(F)(F)F)c2)no1 (centres undefined) | 27.6%
CCc1ccc(S(=O)(=O)N=C2C=C(Nc3ccc(OC)cc3)C(=O)c3ccccc32)cc1 | 91% (active)
CCCC(=O)N1CCC2(C1)C(=O)Nc1ccccc12 (centres undefined) | 0.5%
CC(=O)N1CCc2c(sc(NC(=O)c3cc(C)oc3C)c2C(N)=O)C1 | -3.5%
COc1ccc(C)cc1NC(=O)C1CN(C(=O)c2ccncc2)CC12CCCCC2 (centres undefined) | 41.7%
CCN1CCCC1CNC(=O)c1ccc(Sc2ccc(C)cc2)c(NC(C)=O)c1 (centres undefined) | -3%
COc1ccc(N2COc3ccc4c(=O)c(-c5ccccc5)coc4c3C2)c(OC)c1 | 75.6% (active)
COc1ccc(S(=O)(=O)NCCc2ccccc2)c(C)c1C | -7.6%
Cc1ccccc1NC(NC(=O)c1cccc([N+](=O)[O-])c1)C(Cl)(Cl)Cl (centres undefined) | 48%
COc1cc2c(cc1OC)C(C(=O)O)C(c1cccc([N+](=O)[O-])c1)N(C)C2=O (centres undefined) | 0%
Cc1noc(C)c1S(=O)(=O)N1CCC(CC(=O)N2CCN(C(=O)C3CC3)CC2)CC1 | 5.24%
O=C1C=CC(=NOC(=O)/C=C/c2ccccc2)C=C1 | 100% (active)
COc1ccc(-c2c(-c3ccc(OC)cc3O)nc(C)nc2C(F)(F)F)cc1 | -2.9%
CC1CCN(c2ccc(N)cc2)CC1 | 79.6% (active)
Cc1cccc(C(=O)N2CCc3c(c(-c4nc(Cc5ccccc5)no4)nn3C)C2)c1 | 7.62%

Reference: PubChem BioAssay AID1671202 (University of Kansas High Throughput Screening Laboratory, 2021)
